# In PubChem BioAssay (NCI):
# Several values for one entry are separate records, joined by “and”; a condition that tells them apart may be missing. Identical values can stand only once. About 83,000 compounds went through this panel and 20% of them were active in at least one assay; those are over-represented in the sample as a whole.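 For each line, cells grew in 96-well plates with the test compound present at a single concentration for 48 hours.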 A number with no mark means an inactive call. Activity calls are given as the source filed them. How the source made its calls: active means growth percent below 10; inactive means the rest.
# How the values were obtained:
# Test in all cases: NCI-60 one-dose screen, 48 h (100 = growth as untreated, 0 = no growth, -100 = all killed)
# Details in all cases: 10 µM unless noted
# HT29 colon = tested on: HT29 colon
# SNB-19 CNS = tested on: SNB-19 CNS
# U251 CNS = tested on: U251 CNS
# PC-3 prostate = tested on: PC-3 prostate
# SK-MEL-5 melanoma = tested on: SK-MEL-5 melanoma
# UACC-62 melanoma = tested on: UACC-62 melanoma
# LOX IMVI melanoma = tested on: LOX IMVI melanoma
# SK-MEL-28 melanoma = tested on: SK-MEL-28 melanoma
# SNB-75 CNS = tested on: SNB-75 CNS
SMILES,growth (HT29 colon),growth (SNB-19 CNS) [%],growth (U251 CNS) [%],growth (PC-3 prostate) [%],growth (SK-MEL-5 melanoma) [%],growth (UACC-62 melanoma),growth (LOX IMVI melanoma) [%],growth (SK-MEL-28 melanoma) [%],growth (SNB-75 CNS) [%]
Cc1ccc(S(=O)(=O)N2CCc3ccc(O)c4c3C2Cc2cc(Cl)ccc2-4)cc1 (stereo unspecified),103%,83.9,30.2,65.7,52.8,57%,68.9,56.6,
O=c1[nH]c(=O)n(C2CC(O)C(CO)O2)cc1Br (stereo unspecified),,,,,,72.2% [100 µM] and 19.1% [100 µM],,,
O=C1/C(=C/c2ccc(Cl)cc2)N=C(c2ccccc2)N1CCc1cccs1,0.797% (active),64.5,44.5,59,,,30.1,77.4,31.1
